Reference: the supplement of paper PMC5919970
Over roughly 2,000 compounds, “fractional viability relative to vehicle” has its median near 0.91; the lowest 2% begin near 0.045. Only a selection was taken, and the lowest values are over-represented in it overall.

Test system: TYKNU
Test: fractional viability relative to vehicle; TYKNU is a high-grade serous ovarian cancer line; higher = less growth inhibition
Conditions: 72 h
In short: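 TYKNU control cells or lentiCRISPRv2 knockout derivatives were plated at 500 cells per well in duplicate into drug-stamped 384-well plates holding a ~2100-compound library at 2 or 10 μM. Culture was in RPMI 1640 with 10% FBS at 37 °C in 5% CO2, with 72 h of drug treatment. Viability was measured by Cell Titer Glo luminescence, and the averaged duplicate treatment wells were normalised to duplicate control wells at the same plate position.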

[1] = 2uM, genotype: DNM1L knockout (sgDNM1L #1)
[2] = 2uM, genotype: sgCTRLA1 (non-targeting control)
[3] = 10uM, genotype: DNM1L knockout (sgDNM1L #1)
[4] = 10uM, genotype: sgCTRLA1 (non-targeting control)

Row | SMILES | fractional viability [1] | fractional viability [2] | fractional viability [3] | fractional viability [4]
1 | COCC(=O)NC/C=C/c1ccc2ncnc(Nc3ccc(Oc4ccc(C)nc4)c(C)c3)c2c1 | 1.07 | 1.08 | 0.886 | 1.06
2 | Cc1c(Cn2c(C)nc3c(C(=O)O)cc(N4CCOCC4)cc32)cccc1C(F)(F)F | 0.754 | 0.989 | 0.83 | 0.849
3 | CC[C@@H]([C@H](C)O)n1ncn(-c2ccc(N3CCN(c4ccc(OC[C@@H]5CO[C@@](Cn6cncn6)(c6ccc(F)cc6F)C5)cc4)CC3)cc2)c1=O [Posaconazole] | 0.919 | 1.13 | 0.868 | 1.05
4 | C=CC(=O)Nc1ccc(CN2C(=O)N(c3cc(OC)cc(OC)c3)Cc3cnc(Nc4ccc(N5CCN(C)CC5)cc4)nc32)cc1 | 0.926 | 0.803 | 0.0593 | 0.0423
5 | C=CC(=O)Nc1cccc(Oc2nc(Nc3ccc(N4CCN(C)CC4)cc3)ncc2Cl)c1 | 0.338 | 0.355 | 0.157 | 0.146
6 | C=CC(=O)Nc1cccc(Oc2nc(Nc3ccc(N4CCN(C)CC4)cc3OC)ncc2Cl)c1 | 0.754 | 0.963 | 0.345 | 0.492
7 | C=CC(=O)Nc1cccc(Nc2nc(Nc3ccc(N4CCN(C(C)=O)CC4)cc3OC)ncc2C(F)(F)F)c1 | 0.528 | 0.856 | 0.24 | 0.235
8 | CCC(=O)Nc1cccc(Oc2nc(Nc3ccc(N4CCN(C)CC4)cc3OC)ncc2Cl)c1 | 0.867 | 0.981 | 0.303 | 0.347
9 | C=CC(=O)Nc1cccc(Sc2nc(Nc3ccc(N4CCN(C)CC4)cc3)ncc2Cl)c1 | 0.965 | 0.898 | 0.0379 | 0.0337
10 | C[C@@H](Nc1cc(F)cc(F)c1)c1cc(C(=O)N(C)C)cc2c(=O)cc(N3CCOCC3)oc12 | 0.647 | 0.847 | 0.701 | 0.566
11 | CN(C)C/C=C/C(=O)Nc1cc2c(Nc3ccc(F)c(Cl)c3)ncnc2cc1O[C@H]1CCOC1 [Afatinib (BIBW2992)] | 0.578 | 0.809 | 0.0953 | 0.0868
12 | CN(C)C/C=C/C(=O)Nc1cc2c(Nc3ccc(F)c(Cl)c3)ncnc2cc1O[C@H]1CCOC1 [Afatinib (BIBW2992) Dimaleate] | 0.77 | 0.984 | 0.77 | 0.767
13 | O=S(=O)(N=Cc1c(O)ccc2ccccc12)c1cccs1 | 0.71 | 0.953 | 0.696 | 0.77
14 | NC(=O)c1noc([C@H](CCCC2CCCCC2)CC(=O)NO)n1 | 0.928 | 1.03 | 0.623 | 0.827
15 | CNS(=O)(=O)Nc1nccc(Cc2c(C)c3ccc(Oc4ncccn4)cc3oc2=O)c1F | 0.326 | 0.304 | 0.239 | 0.199
16 | COc1cc2ncnc(Nc3ccc(F)c(Cl)c3)c2cc1OCCCN1CCOCC1 [Gefitinib (ZD1839)] | 1 | 1.11 | 0.492 | 0.555
17 | Cc1cc2c(F)c(Oc3ncnn4cc(OC[C@@H](C)O)c(C)c34)ccc2[nH]1 | 0.804 | 0.956 | 0.487 | 0.469
18 | COc1cc2c(Oc3ccc4[nH]c(C)cc4c3F)ncnc2cc1OCCCN1CCCC1 [Cediranib (AZD2171)] | 0.99 | 0.847 | 0.0461 | 0.0421
19 | Cc1ncc(CCCN(C)C)cc1Nc1ncc2c(n1)-c1ccc(C(F)(F)F)cc1NC(=S)C2 | 0.211 | 0.231 | 0.259 | 0.251
20 | CC(C)(C)C[C@@H]1N[C@@H](C(=O)N[C@H]2CC[C@H](O)CC2)[C@H](c2cccc(Cl)c2F)[C@]12C(=O)Nc1cc(Cl)ccc12 | 0.274 | 0.277 | 0.259 | 0.225
21 | CCN(CC)CCN(Cc1ccc(-c2ccc(C(F)(F)F)cc2)cc1)C(=O)Cn1c(SCc2ccc(F)cc2)nc(=O)c2c1CCC2 | 0.329 | 0.569 | 0.0156 | 0.00842
22 | CC(=O)Nc1ccccc1 [Acetanilide] | 0.896 | 1.08 | 0.878 | 1.14
23 | CC(C)(C)C(=O)Nc1ccc2c(c1)C(=O)C(=O)c1ccccc1-2 | 0.175 | 0.0968 | 0.0236 | 0.0127
24 | CCCc1nc(C(C)(C)O)c(C(=O)OCc2oc(=O)oc2C)n1Cc1ccc(-c2ccccc2-c2nnn[nH]2)cc1 [Olmesartan Medoxomil] | 0.907 | 0.929 | 1.1 | 1.02
25 | CC(C)(C)C#Cc1cc(N(C(=O)[C@H]2CC[C@H](C)CC2)[C@H]2CC[C@H](O)CC2)c(C(=O)O)s1 [VX-222 (VCH-222, Lomibuvir)] | 0.983 | 1.03 | 0.818 | 0.95
26 | NC(=O)c1cnc(N[C@@H]2CCCC[C@@H]2N)nc1Nc1cccc(-n2nccn2)c1 | 0.751 | 0.853 | 0.185 | 0.142
27 | Fc1ccc(CNc2ncnc3ccc(F)cc23)cc1 [Spautin-1] | 0.675 | 0.763 | 0.67 | 0.447
28 | O=C(NNc1ccccc1)c1ccncc1 | 0.723 | 0.931 | 0.801 | 0.659
